Laboratory results taken from PubChem BioAssay AID686978 (National Center for Advancing Translational Sciences (NCATS), 2013).
“And” between values parts separate entries of the source, which are not always exact repeats. Equal values may be shown once. Hit rate of the full screen: of about 420,000 compounds, about 64,000 (15%) were called active. Roughly 27% stayed inconclusive and do not appear here. These entries were drawn from the full list. Where a call stands in place of a potency, no number is given. Values without a mark were called inactive. The call rests on the fitted dose curve; in most records, active means well fitted inhibition curve with a large enough effect; inconclusive means small, poorly fitted or top-dose-only effect; inactive means flat fitted curve, though single readings scatter. Peptide text beside a SMILES is read from it.

Assay: qHTS for Inhibitors of human tyrosyl-DNA phosphodiesterase 1 (TDP1): qHTS in cells in absence of CPT; further: nearly all actives have a fitted effect of over 55% in size
Settings: DT40 Tdp1-/- hTDP1 cells, no CPT, ATP luminescence, 48 h; activity change, negative = growth inhibition: at 46.2 µM (top of the series)
How it was run: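 A cellular qHTS used chicken DT40 cells lacking endogenous Tdp1 but carrying stably transfected human TDP1. Compounds were applied without camptothecin, and cell growth kinetics were judged by ATP-dependent luminescence after ≥48 hr.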
Potency means the concentration at half of the fitted maximal effect.

| SMILES | Potency | activity change, negative = growth inhibition |
| --- | --- | --- |
| COc1ccc(-n2nc3c(c2NC(=O)c2ccc(N4C(=O)CCC4=O)cc2)CSC3)cc1 | inactive | – |
| COC(=O)C1=C(C)NC(=O)NC1/C=C/c1ccccc1 (centres undefined) | inactive | – |
| Cc1ccc(S(=O)(=O)N2CCN(S(=O)(=O)N3CCOCC3)CC2)cc1 | inactive | – |
| COC(=O)C1=C(C)OC(N)=C(C#N)C1c1cc(OC)ccc1OC (centres undefined) | inactive | – |
| CCCC12CN3CC(CCC)(CN(C1)C3c1c[nH]c3ccc(OC)cc13)C2=O (centres undefined) | 10.3 µM (active) | – |
| CC(=O)OC(C)C[N+](C)(C)C (centres undefined) | inactive | – |
| CCOCCCNS(=O)(=O)Cc1ccccc1 | inactive | – |
| CCOc1ccc2ccccc2c1/C=N/NC(=O)c1c(C)cc(C)[nH]c1=O | inactive | – |
| Nc1ccccc1N | 7.7 µM (active) | – |
| O=C(OCCN1C(=O)c2ccccc2C1=O)[C@@H]1CC(O)CN1S(=O)(=O)c1ccccc1[N+](=O)[O-] (some centres undefined) | inactive | – |
| O=C(CCNC(=O)c1ccc([N+](=O)[O-])cc1)Nc1ccccc1N1CCOCC1 | inactive | – |
| CCOc1ccc(NC(=O)c2ccc(NC(=O)C3CCCO3)cc2)cc1 (centres undefined) | inactive | – |
| CCOC(=O)C1CN(S(=O)(=O)c2ccc(OC)cc2)c2cc(Cl)ccc2O1 (centres undefined) | 20.6 µM (active) | – |
| Cc1nn(Cc2ccc(F)cc2)c(C)c1NC(=O)c1noc2c1CCc1ccccc1-2 | 18.4 µM (active) and 16.4 µM (active) | – |
| COCCN1C(=O)N[C@@H](CCc2ccccc2)[C@H](C(C)=O)[C@H]1C | inactive | – |
| OC(COc1ccccc1)Cn1cc(Br)cn1 (centres undefined) | inactive | – |
| CCOC(=O)c1cn(Cc2cccc(C)c2)nn1 | inactive | – |
| COc1cccc(NC(=O)Cn2c3ccccc3c3nc4n(c(=O)c32)CCS4)c1 | inactive | – |
| CC1(C)CC(=O)C=C(N2CCOCC2)C1 | inactive | – |
| O=C(Nc1cccc(Cl)c1)Nc1ccccc1NS(=O)(=O)c1cccs1 | inactive | – |
| COC(=O)c1c(NC(=O)COc2ccc(Cl)cc2Cl)sc2c1CC(C)(C)NC2(C)C | 8.2 µM (active) | – |
| COC(=O)c1ccc([C@@H](O)[C@H](C)C(=O)CC(=O)OC(C)(C)C)cc1 | inactive | – |
| CN(Cc1ccccc1)c1ccc(-c2nc(-c3ccccc3)no2)cc1[N+](=O)[O-] | inactive | – |
| CC(C)[C@H](NC(=O)N1CCn2c1nc1ccccc12)C(=O)NCc1ccc2c(c1)OCO2 | inactive | – |
| O=C(CSc1nnc(C2CC2)n1Cc1ccccc1)Nc1cccnc1Cl | inactive | – |
| O=S(=O)(c1ccc(Br)c2ccccc12)N1CCOCC1 | inactive | – |

| SMILES | Potency | activity change, negative = growth inhibition |
| --- | --- | --- |
| CCc1nnc(NC(=O)Cc2cccs2)s1 | inactive | – |
| Cc1ccc(N2CCN(/N=C/c3cccs3)CC2)cc1 | inactive | – |
| CN1CCCN(S(=O)(=O)c2ccc3c(c2)OCCO3)CC1 | inactive | – |
| CCc1cc(-c2nnc(SCC(=O)NC3CC3)n2C)cs1 | inactive | – |
| O=C(O)c1ccc(NC(=O)c2cccs2)cc1 | inactive | – |
| Cc1cc(/C=N/NC(N)=O)c(C)n1C1CCCCC1 | inactive | – |
| CCOC(=O)NNC(=O)c1ccc(Cl)cc1 | inactive | – |
| CN(C)c1ccnc2sc(C(=O)c3ccccc3)c(N)c12 | inactive | – |
| CC(=O)NC(C(=O)NCC(N)=O)C(C)C (centres undefined) (HELM PEPTIDE1{[ac].[CC(C)C(N[*:1])C(=O)[*:2]].G.[am]}$$$$V2.0) | inactive | – |
| COCCNC(=S)N(CCc1c(C)[nH]c2ccc(C)cc12)Cc1cccnc1 | inactive | – |
| COc1ccc(NC(=O)c2ccccc2CC[N+](=O)[O-])cc1 | inactive | – |
| CN(C)S(=O)(=O)c1ccc(C(=O)NCC2(N3CCOCC3)CCCCC2)cc1 | inactive | – |
| O=C1NC(O)CCN1C1CC(O)C(CO)O1 (centres undefined) | inactive | – |
| CCOC(=O)c1c(NC(=O)COc2cc(C)ccc2C(C)C)sc(C)c1C | inactive | – |
| CN1CCNC(=O)C1CC(=O)NCCC1=CCCCC1 (centres undefined) | inactive | – |
| Cc1ccc(S(=O)(=O)N2CCN(C(=O)COC(=O)c3c(C)noc3C)CC2)c(C)c1 | inactive | – |
| O=C(NCCc1ccccn1)c1cc(C(=O)C2CCCCC2)c[nH]1 | inactive | – |
| CC(C)CCOc1ccc(C(=O)Nc2cc(S(=O)(=O)N3CCOCC3)ccc2N2CCOCC2)cc1 | 5.8 µM (active) | – |
| Cc1ccc(Cl)cc1NC(=O)c1ccccn1 | inactive | – |
| COc1ccc(-c2nnc(SC(C)C(=O)NC3CC3)o2)cc1 (centres undefined) | inactive | – |
| Cc1cccc(-n2ncc(C(=O)N3CCC(C)CC3)c2C2CCN(C(=O)OC(C)(C)C)CC2)c1 | inactive | – |
| Cc1cc(C)cc(NC(=O)c2cccc(NC(=O)C3C4CC5OC(=O)C3C5C4)c2)c1 (centres undefined) | inactive | – |
| CN(c1ccccc1)S(=O)(=O)c1ccc(Cl)c(C(=O)OCC(=O)N2CCOCC2)c1 | inactive | – |
| O=C(CSC(=S)N1CCCCC1)c1c(F)cccc1F | 8.2 µM (active) | – |
| CC(C)C[C@H]1CNC(=O)C(=O)N1C[C@@H]1CCCN1C[C@H](Cc1ccccc1)N1C[C@H](CC(C)C)N(CC2CCCCCC2)C(=O)C1=O | inactive | – |
| CC(C)(c1ccccc1)c1ccc(OCCN)cc1 | 11.6 µM (active) | – |

| SMILES | Potency | activity change, negative = growth inhibition |
| --- | --- | --- |
| CC1CCN(C(=O)COC(=O)c2cc(=O)[nH]c3ccccc23)CC1 | inactive | – |
| CN(C)c1nc(-c2cccnc2)nc(-c2ccc(Cl)cc2)c1C#N | inactive | – |
| COc1ccc(-c2c(-c3cc(OC)cc(OC)c3)n(C)c3ccc(-c4ccn[nH]4)cc23)cc1 | 25.9 µM (active) | – |
| Nc1cccnc1Sc1ccccc1 | inactive | – |
| CCCN(CCC)CCNC(=O)Cn1cnc2sc(C)c(S(=O)(=O)N3CCC(C)CC3)c2c1=O | inactive | – |
| O=[N+]([O-])/C=C1\CCCCCN1 | inactive | – |
| OCCNc1ncnc2oc(-c3ccco3)c(-c3ccco3)c12 | 20 µM (active) | – |
| Cc1ccc2cc(C)c(N3CCN(c4ccc(F)cc4)CC3)nc2c1 | inactive | – |
| C/C=C(\C)C(=O)OC1C(OC(=O)C2(C)OC2C)c2cc3ccc(=O)oc3cc2OC1(C)C (centres undefined) | – | -10.9% [at 9.04 µM] |
| CCc1ccc(CNC(=O)CCc2nc(-c3cccs3)no2)cc1 | inactive | – |
| CCC(=O)Nc1nc2ccccc2n1Cc1ccccc1C | 14.6 µM (active) | – |
| CCOC(=O)CC1C(=O)NCCN1c1nc2c(C)cccn2c(=O)c1/C=C1\SC(=S)N(C(C)CC)C1=O (centres undefined) | 18.4 µM (active) | – |
| Cn1nc([N+](=O)[O-])nc1Sc1ccc(C(C)(C)C)cc1 | inactive | – |
| Cc1ccc(NC(=O)C2CC2c2ccccc2)cc1 (centres undefined) | inactive | – |
| Cc1ccc(C(c2sc3nc(C)nn3c2O)N2CCN(c3ccc(F)cc3)CC2)cc1 (centres undefined) | inactive | – |
| CC(/C=C/c1ccco1)=N/NC(=O)C1COc2ccccc2O1 (centres undefined) | 16.4 µM (active) | – |
| O=C(CCSCCc1ccccn1)Nc1nccs1 | inactive | – |
| C[C@H](CO)N1C[C@H](C)[C@@H](CN(C)C(=O)c2cnccn2)Oc2ncc(Br)cc2C1=O | inactive | – |
| COc1ccc(CNC(=O)COCc2cc(-c3cccs3)on2)cc1OC | 23.1 µM (active) | – |
| Cn1c2c(c(=O)n(C)c1=O)C1c3ccccc3OCC1C(C)(C)O2 (centres undefined) | inactive | – |
| CC(=O)c1ccc(N2CCN(CC(O)c3ccccc3)CC2)cc1 (centres undefined) | inactive | – |
| Cc1c(NC(=O)c2cccnc2)c(=O)n(-c2ccccc2)n1C | inactive | – |
| COc1ncc2nc(-c3ccc(Cl)cc3)c(=O)n(-c3ccccc3)c2n1 | inactive | – |
| CCCCSc1ncnc2c1sc1nc(N3CCOCC3)c3c(c12)CCCC3 | inactive | – |
| O=C(Nc1cccc(S(=O)(=O)NC2=NCCC2)c1)c1ccc(F)cc1F | inactive | – |
| COc1ccccc1NC1=NC(c2ccc(Cl)cc2)N=C(N)N1 (centres undefined) | 5.8 µM (active) | – |

| SMILES | Potency | activity change, negative = growth inhibition |
| --- | --- | --- |
| CN(C)S(=O)(=O)c1cc(C(=O)Nc2ccn(C)n2)c(Cl)cc1Cl | inactive | – |
| CCOC(=O)c1cc2ccccc2nc1C | inactive | – |
| OC1CN=C2Sc3ccccc3N2C1 (centres undefined) | inactive | – |
| CCOC(=O)c1c(S(=O)(=O)Nc2ccc(CN3CCC(C)CC3)cc2)c(C)n(C)c1C | inactive | – |
| CCOn1c(SC(C)C)nc2ccccc2c1=O | inactive | – |
| C[C@@H]1O[C@@H](OC[C@H]2O[C@@H](Oc3c(-c4ccc(O)cc4)oc4cc(O)cc(O)c4c3=O)[C@H](O)[C@@H](O)[C@@H]2O)[C@H](O)[C@H](O)[C@H]1O | inactive | – |
| Cc1ccsc1C(=O)OCC(=O)c1cc2ccccc2o1 | inactive | – |
| Cn1cc(-c2ccccc2)cc(C#N)c1=O | inactive | – |
| Cc1ccc(C2(C)NC(=O)N(CC(=O)N3CC(=O)Nc4ccccc43)C2=O)cc1 (centres undefined) | inactive | – |
| O=C(CCc1ccccc1)Nc1cccc(-c2nnc(-c3ccco3)o2)c1 | 16.4 µM (active) | – |
| CCNc1nc(Oc2ccc(C(=O)OC)cc2)nc(N2CCOCC2)n1 | inactive | – |
| OCCNc1nc(Nc2ccc(Cl)c(Cl)c2)nc2ccccc12 | 16.4 µM (active) | – |
| CC1CCC2(CC1)NC(=O)N(CC(=O)c1ccc3c(c1)OCO3)C2=O (centres undefined) | inactive | – |
| CCCCN(CC)C(=S)Nc1ccc2nc3n(c(=O)c2c1)CCCCC3 | inactive | – |
| Cc1ccc(N2CC(C(=O)NCCS(=O)(=O)N3CCN(c4ccccc4)CC3)CC2=O)cc1 (centres undefined) | inactive | – |
| CCn1c(SCc2ccccc2)nc2c(c1=O)SCC2 | inactive | – |
| COCCn1c(C)cc(C(=O)CSc2ncnc3sc4c(c23)CCC4)c1C | inactive | – |
| COc1ccc(CN2CN(C3CCCC3)CSC2=S)cc1 | 4.61 µM (active) | – |
| O=C(Nc1ccccc1C(=O)O)c1ccc(N2C(=O)C3CC=CCC3C2=O)cc1 (centres undefined) | inactive | – |
| CCCc1cc(=O)n2[nH]c(C)c(-c3ccc(Cl)cc3)c2n1 | 14.6 µM (active) | – |
| CSc1ccc(CNC(=O)C2(C)CCCN2C)cc1 (centres undefined) | inactive | – |
| CC(=O)Nc1ccc(NC(=O)C(C)n2c3ccccc3c3nc(=O)cc(C)n32)cc1 (centres undefined) | inactive | – |
| Cc1ccc(Cl)cc1N1CCN(S(=O)(=O)c2cc3[nH]c(=O)c(=O)[nH]c3cc2C)CC1 | inactive | – |
| O=C1CCN(C(=S)NCCc2ccccc2)CC1 | inactive | – |
| O=C(NCC1Cc2cc(F)cc(-c3cnccn3)c2O1)C1COc2ccccc2O1 (centres undefined) | inactive | – |
| CCC(C)(C)c1ccc(OCC(=O)N(C)C)c(C(C)(C)CC)c1 | 18.4 µM (active) | – |
